High-throughput results from PubChem BioAssay.
These entries were drawn from the full list.
aSyn 5UTR act: Activators via SNCA 5'UTR binding, MLPCN; alpha-synuclein 5'UTR reporter, activators screen; activity score, % (tested at 7.5 µM), hits read low; actives 7.1% (n = 300,000); in the data active = activity score below about -60%
Of the large screens only hits and unclear results are named; the others gave an inactive call.

O=C(c1cc(-c2ccccc2)on1)N1CCCCCC1	aSyn 5UTR act -200
COc1cccc(OCc2nnc(-c3cccs3)o2)c1	aSyn 5UTR act -142
C=CCNc1nc(-c2ccc(OC)cc2OC)cs1	aSyn 5UTR act -320.6
O=C(Cc1ccc(Br)cc1)Nc1ncc([N+](=O)[O-])s1	aSyn 5UTR act -105
N#Cc1c(-c2ccccc2)c(-c2ccccc2)nn(CC(=O)NNC(=O)Nc2ccccc2)c1=O	aSyn 5UTR act -92
CCOc1ccc2c(c1)C(C)=CC(C)(C)N2S(=O)(=O)c1ccc(C)cc1	none
CCn1c(SCC(=O)c2ccccc2)nnc1-c1cnccn1	aSyn 5UTR act -77.6
NC(=O)c1cc(-c2csc(-c3cccnc3)n2)ccc1O	aSyn 5UTR act -102
COc1cccc(-c2nc(-c3ccccn3)no2)c1	none
C/C(=N\NC(=O)c1ccc(O)cc1)c1cccc(NC(=O)c2ccc(Cl)cc2)c1	aSyn 5UTR act -161
O=C(NC(=S)N1CCCCC1)c1csc([N+](=O)[O-])c1	aSyn 5UTR act -87
Cc1ccc(Nc2nc3ccccc3[nH]2)nc1	aSyn 5UTR act -219.9
Cc1ccc(NC2Nc3cc(C)nn3S2)c(C)c1 (stereo not given)	aSyn 5UTR act -138
COc1ccc2nc(/N=C\N(C)C)sc2c1	aSyn 5UTR act -92
Cc1ccc(N=Nc2c(O)ccc3n[nH]nc23)cc1	aSyn 5UTR act -196
O=C1c2ccccc2S(=O)(=O)N1Cc1nc2ccccc2s1	none
O=C(CCc1ccccc1)Nc1ccccc1F	aSyn 5UTR act -135
CC(C)c1cc(C(=O)NCCc2ccccc2)no1	aSyn 5UTR act -200.7
CCOC(=O)c1csc(-c2ccc([N+](=O)[O-])cc2)n1	aSyn 5UTR act -66.9
COc1cc(NC(=O)C/C(C)=N/NC(=O)c2cccs2)c(OC)cc1Cl	aSyn 5UTR act -152.8
O=C(CSc1ccccc1)Nc1nc2ccccc2[nH]1	aSyn 5UTR act -132
COc1cc([N+](=O)[O-])ccc1NC(=S)Nc1cccc(C(=O)O)c1	aSyn 5UTR act -72
Cc1ccc2nc(NC(=O)c3ccc(Br)o3)sc2c1	aSyn 5UTR act -82
C=CCSC1=NNC(c2ccc(C(C)(C)C)cc2)=NN1	aSyn 5UTR act -89.5
O=C(COc1ccccc1)Nc1ccc2c(c1)nc1n2CCSC1	aSyn 5UTR act -124.8
COc1cccc(C(=O)Nc2nc3c(s2)CN(C)CC3)c1	aSyn 5UTR act -85
CCOc1cccc(OCCCOc2ccccc2)c1	aSyn 5UTR act -76.3
COc1cc(-c2noc(C)c2C#Cc2ccccn2)cc(OC)c1OC	none
OCc1cn(-c2ccccc2)nc1-c1cc2ccccc2o1	aSyn 5UTR act -178.5
CN(C)CCNC(=O)c1cc2sc3ccccc3c2s1	aSyn 5UTR act -127
Cc1ccccc1OCC(=O)Nc1ccc(N2CCN(C)CC2)c(Cl)c1	aSyn 5UTR act -140
CC1CCCCC1NC(=O)/C=C/c1nc2ccccc2s1 (stereo not given)	aSyn 5UTR act -148.5
CCn1nnnc1SCC(=O)c1ccc(C)cc1	aSyn 5UTR act -66
CC(=O)CSc1ncnc2c1oc1ccccc12	aSyn 5UTR act -64.6
C/C(=N\NC(=O)c1c[nH]c2ccccc12)c1ccc2c(c1)OCO2	aSyn 5UTR act -98
CCCCSc1nnc(-c2ccc(OC)cc2)n1C	aSyn 5UTR act -133
COc1ccc2nc(Nc3nc(CSc4nc5ccccc5[nH]4)cc(=O)[nH]3)nc(C)c2c1	none
O=C(CSc1ccsc1[N+](=O)[O-])NCc1ccccc1	aSyn 5UTR act -103.5
CCc1ccc(C(=O)Nc2cc3c(cc2Cl)OCCCO3)cc1	aSyn 5UTR act -172.2
Cc1ccc(-c2noc(C3CCCN(C(=O)c4ccccc4Br)C3)n2)o1 (stereo not given)	aSyn 5UTR act -92
COCCC1CCCCN1C(=O)c1ccc2nc(Cc3ccccc3F)oc2c1 (stereo not given)	aSyn 5UTR act -131.1
COc1ccc(Nc2nc(CC(C)=O)ns2)cc1	aSyn 5UTR act -109
O=C(Nc1nc2ccccc2s1)c1ccc(OCC2CCCO2)cc1 (stereo not given)	aSyn 5UTR act -89
CC(C)CC(=O)NC(=S)Nc1ccc(Cl)cn1	aSyn 5UTR act -67.9
Cc1ccc(Nc2nc(N)nc(CC#N)n2)cc1	aSyn 5UTR act -117.6
Cc1ccc(S(=O)(=O)Nc2cccc(C(=O)NCc3cccnc3)c2)cc1F	aSyn 5UTR act -72.6
NC(=O)CSc1nnc(-c2ccc3c(c2)OCO3)o1	aSyn 5UTR act -91.3
COc1ccc(C(=O)Nc2nnc(SCC(=O)Nc3ccc(NC(C)=O)cc3)s2)c(OC)c1	aSyn 5UTR act -63
CSCc1nc2sc(C(=O)Nc3nc(C)cs3)c(C)c2c(=O)[nH]1	aSyn 5UTR act -92.4
O=C(c1ccc(-c2nc3ccccc3s2)s1)N1CCOCC1	none
COc1cccc(C2Nc3ccccc3C(=O)N2c2ccc(F)cc2)c1O (stereo not given)	aSyn 5UTR act -99
Cc1ccc(N/C(=C\C(=O)c2ccccc2)C(=O)O)cc1	aSyn 5UTR act -157.5
C=CCS/C(N)=N\N=C\c1c(O)ccc2ccccc12	aSyn 5UTR act -194.6
Cc1oc2cc3oc(=O)cc(C)c3cc2c1C	aSyn 5UTR act -88
Cc1cnc(C(=O)Nc2ccc(F)cc2)cn1	aSyn 5UTR act -100.9
CC(=O)c1c(C)[nH]c(C(=O)CSc2nnc3ccccn23)c1C	aSyn 5UTR act -85
Cc1scc(C(=O)N/N=C/c2ccc(Cl)s2)c1C	aSyn 5UTR act -93.3
COC(=O)c1ccc(Nc2nc(C)cc(C)n2)cc1	aSyn 5UTR act -82.9
CCCCc1ccc(NC(=O)C2CCCC2)cc1	aSyn 5UTR act -69
c1coc(-c2nc(-c3ccncc3)no2)c1	aSyn 5UTR act -122
Nc1nnc(CC(=O)N/N=C/c2cccc(OCCOc3ccccc3)c2)s1	aSyn 5UTR act -120
O=C(Nc1ccc(Cl)cc1)N1CCC(c2ccccc2)C1 (stereo not given)	aSyn 5UTR act -82
COc1ccc(C(=O)/C=C/c2ccc(OC)cc2OC)c(O)c1	aSyn 5UTR act -283
CN(C1=C(NC(=O)c2ccc(Cl)cc2)C(=O)c2ccccc2C1=O)c1ccccc1	aSyn 5UTR act -83.4
O=C(Nc1ccc2c(c1)oc1ccccc12)N1CCOCC1	aSyn 5UTR act -140
Cc1ccc(S(=O)(=O)Nc2ccccc2CNc2ccccn2)cc1	aSyn 5UTR act -75.4
O=C(Nc1ccccc1)C1Cc2ccccc2CN1C(=O)c1ccco1 (stereo not given)	aSyn 5UTR act -114
O=C(NC1CCCC1)c1cc2c(ccc3ccccc32)o1	aSyn 5UTR act -202
CC1CCCCN1C(=O)CSc1nc2ncccc2[nH]1 (stereo not given)	aSyn 5UTR act -74.8
COc1ccc(C(=O)Nc2ccc3nc(C)sc3c2)cc1OC	aSyn 5UTR act -101
COc1ccc2nc(/N=C/c3c(C)[nH]n(-c4ccc(C)cc4)c3=O)sc2c1	aSyn 5UTR act -73
COc1ccc(/C=C/C(=O)CCC(=O)O)cc1	aSyn 5UTR act -78
CCCC(=O)Nc1nc2ccc(OCC)cc2s1	aSyn 5UTR act -105
Cc1cc(C(=O)CN2CCCC(C)C2)c(C)n1-c1ccc(F)cc1 (stereo not given)	aSyn 5UTR act -126
O=C(CCCCCN1C(=O)c2cccc3cccc(c23)C1=O)NCc1cccnc1	none
c1ccc(COc2ccc(OCCCCN3CCCCC3)cc2)cc1	aSyn 5UTR act -81.9
O=C(Cc1ccccc1)Nc1cc2c(cc1Cl)OCCCO2	aSyn 5UTR act -146.9
Cc1ccc(-c2noc(C3CCCCC3)n2)cc1	aSyn 5UTR act -187.3
CCC(CC)NC(=O)c1cc2c(C)nn(Cc3ccccc3Cl)c2s1	none
Cc1ccc(-c2nc3ccc(Cl)cc3n2OC(C)C(=O)O)cc1 (stereo not given)	aSyn 5UTR act -127
CC(=O)NC1=NC(=O)/C(=C/c2cc(C)n(-c3ccc(NC(C)=O)cc3)c2C)S1	aSyn 5UTR act -80
